# Assay results reported in PubChem BioAssay (NCI).
# Compounds without any hit were thinned out: in the full panel of roughly 83,000, 20% have a hit.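 48-hour exposure, single concentration, 96-well plates; percent growth endpoint where 0 means no net growth. Active: below 10.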 The source made the active and inactive calls.
# Tested on: NCI-H322M lung
# Experiment: NCI-60 one-dose screen, 48 h (100 = growth as untreated, 0 = no growth, -100 = all killed)
# Details: 10 µM unless noted
# Method: Growth inhibition of the NCI-H322M human Non-Small Cell Lung tumor cell line is measured as a screen for anti-cancer activity. Cells are grown in 96 well plates and exposed to the test compound for 48 hours. Compounds are tested at a single concentration, which is 10^-5 M for most compounds. The reported endpoint is percent growth (GI% or GIPRCNT), where numbers from 0 - 100% represent growth inhibition, and numbers from -100% - 0 represent cell death. For example, a value of 40 represents 60% growth inhibition. A value of 0 means no net growth occurred over the course of the experiment. A value of -40 indicates 40% of cells at the beginning of the experiment died by the end of the experiment. A value of -100 means all cells are dead at the end of the experiment.
# NCI-60 Human Tumor Cell Lines Screen was performed using the standard one-dose NCI protocol, which is described in more detail at https://dtp.cancer.gov/discovery_development/nci-60/default.htm.
# Compounds with GIPRCNT values below 10 were considered active. Activity score was based on GIPRCNT using the following formula: […]
# Score is 0 for GIPRCNT values of 100 or above, 50 for GIPRCNT values of 0, and 100 for GIPRCNT values of -100.
row,Compound,growth
1,COC(=O)[C@H](Cc1c[nH]c2ccccc12)NC(=O)[C@@H](OC)[C@@H]1Cc2cc3cc(OC4CC(OC5CC(O)C(O)C(C)O5)C(O)C(C)O4)c(C)c(O)c3c(O)c2C(=O)[C@H]1OC1CC(OC2CC(OC3CC(C)(O)C(O)C(C)O3)C(O)C(C)O2)C(O)C(C)O1 (stereo not given in full),6.45% (active)
2,C#C[C@]1(OC(=O)CCCCCC)CC[C@H]2[C@@H]3CCC4=CC(=O)CC[C@@H]4[C@H]3CC[C@@]21C,49.5% (inactive)
3,C#Cc1ccc2c(c1)C(c1ccccc1F)=NCC(=O)N2C,69.6% (inactive)
4,CCCCN(CCCC)P(=O)(Oc1ccccc1)Oc1ccccc1,85.1% (inactive)
5,CCOc1ccccc1C(=O)OCC(Cl)(Cl)Cl,102% (inactive)
6,CC[C@H](C)[C@H](NC(=O)[C@H]1CCCCN1C)C(=O)N(C)[C@H](C[C@@H](OC(C)=O)c1cccc(C(=O)N[C@@H](Cc2ccccc2)C[C@H](C)C(=O)O)n1)C(C)C,45.2% (inactive)
7,c1cnc2[nH]cc(-c3csc(-c4cn(CCCCN5CCOCC5)c5ccccc45)n3)c2c1,79% (inactive)
8,O=C(CC1(O)C(=O)N(Cc2ccccc2)c2ccccc21)c1ccc(C(=O)NCC2CCC3(CC2)OOC2(CCCCC2)OO3)cc1 (stereo not given),65.2% (inactive)
9,COc1cc2c(cc1OCCCCn1c(-c3cccs3)nc3ccccc31)N=C[C@@H]1CCCN1C2=O,-30.5% (active)
10,COC(=O)[C@@H](C)C[C@H](Cc1cn(C)c2ccccc12)NC(=O)c1csc([C@@H](C[C@H](C(C)C)N(C)C(=O)[C@@H](NC(=O)[C@H]2CCCCN2C)C(C)C)OC(C)=O)n1,37.8% (inactive)
11,CN1CC(=O)N(O)C1(C)c1cccnc1 (stereo not given),98.7% (inactive)
12,CC[C@H](C)[C@H](NC(=O)C12C3C4C1C1C2C3C41NC)C(=O)N(C)[C@H](C[C@@H](OC(C)=O)c1nc(C(=O)N[C@@H](Cc2ccccc2)C[C@H](C)C(=O)OC)cs1)C(C)C (stereo not given in full),51.9% (inactive)
13,COC(=O)[C@@H](C)C[C@H](Cc1ccccc1)NC(=O)c1cccc([C@@H](C[C@H](C(C)C)N(C)C(=O)[C@@H](NC(=O)[C@H]2CCCCN2C)C(C)C)OC(C)=O)n1,47.6% (inactive)
14,O=C(CC1(O)C(=O)Nc2ccccc21)c1ccc(C(=O)NCC2CCC3(CC2)OOC2(CCCCC2)OO3)cc1 (stereo not given),88.9% (inactive)
15,CC(C)(C)C(=O)OCOP(=O)(NCc1ccccc1)C1CCCN(O)C1=O (stereo not given),27.8% (inactive)
16,CC(=O)O[C@H]1CC[C@@]2(C)C(=CC[C@H]3[C@@H]4C[C@@H](N5CC5)[C@H](C(C)=O)[C@@]4(C)CC[C@@H]32)C1,110% (inactive)
17,CC(C)COC(C[N+](=O)[O-])C(Cl)(Cl)Cl (stereo not given),106% (inactive)
18,CC1CN1CCCCN1CC1C (stereo not given),101% (inactive)
19,COc1ccc(Nc2ccnc3cc(Cl)ccc23)cc1CN(CCCl)CCCl,-34% (active)
20,CC(=O)OCC1O[C@@H]([S-])C(OC(C)=O)[C@H](OC(C)=O)[C@@H]1OC(C)=O.[Au+].c1ccc(CN2[CH-]N(Cc3ccccc3)C(c3ccccc3)=C2c2ccccc2)cc1,82.7% (inactive)

row,Compound,growth
1,COc1cc(C=C2c3ccccc3C(=O)c3ccccc32)ccc1OCCCCOc1cc2c(cc1OC)C(=O)N1CCCC1C=N2 (stereo not given),13.3% (inactive)
2,Nc1ccc(-c2nc3cc(F)ccc3[se]2)cc1F,72.6% (inactive)
3,COC(=O)[C@@H](C)C[C@H](Cc1ccccc1)NC(=O)c1csc([C@@H](C[C@H](C(C)C)N(C)C(=O)[C@@H](NC(=O)[C@H]2CCCCN2C)C2CCCCC2)OC(C)=O)n1,34.1% (inactive)
4,O=[N+]([O-])c1ccc([Se]C2CCCCC2Cl)c([N+](=O)[O-])c1 (stereo not given),55.7% (inactive)
5,C[C@@H]1O[C@@H](O[C@H]2C[C@@H](O)[C@]3(CO)C4C(CC[C@]3(O)C2)[C@@]2(O)CC[C@H](C3=CC(=O)OC3)[C@@]2(C)C[C@H]4O)[C@H](O)[C@H](O)[C@H]1O (stereo not given in full),-64.5% (active)
6,COC(=O)[C@@H](C)C[C@H](Cc1ccccc1)NC(=O)c1csc([C@@H](C[C@H](C(C)C)N(C)C(=O)[C@@H](NC(=O)[C@H]2CCCCN2C)C2CC2)OC(C)=O)n1,52.2% (inactive)
7,CC1=C(O)[C@@](C)(CCCCC[C@H](C)CCCCc2ccc(O)cc2)OOC1=O,94.6% (inactive)
8,CN1CC(CNC(=O)OCc2ccccc2)CC2c3cccc4c3c(cn4C)CC21 (stereo not given),82.9% (inactive)
9,O=C(O)c1ccc([S-])cc1.[Au+].c1ccc(CN2[CH-]N(Cc3ccccc3)C(c3ccccc3)=C2c2ccccc2)cc1,7.67% (active)
10,CCCCCCCOC(C(=O)OCCN(CC)CC)(c1ccccc1)c1ccccc1,98.7% (inactive)
11,Nc1ccc(OCCNS(=O)(=O)c2cccc(S(=O)(=O)F)c2)c(Cl)c1,87.5% (inactive)
12,O=C1C(=Cc2cn(Cc3ccccc3)c3ccccc23)C(=O)N(Cc2ccccc2)C(=O)N1Cc1ccccc1,105% (inactive)
13,O=C(CC1(O)C(=O)N(Cc2ccccc2)c2ccc(Cl)cc21)c1ccc(C(=O)NCC2CCC3(CC2)OOC2(CCCCC2)OO3)cc1 (stereo not given),64.2% (inactive)
14,COC(=O)[C@@H](C)C[C@H](Cc1ccccc1)NC(=O)c1csc([C@@H](C[C@H](C(C)C)N(C)C(=O)[C@@H](NC(=O)[C@H]2CCCCN2C)C(C(F)(F)F)C(F)(F)F)OC(C)=O)n1,37% (inactive)
15,CN(C)C(=O)Oc1ccc(Br)cc1,86.1% (inactive)
16,CCCCCCCC[N+](C)(CCCCCCCC)CCCCCCCC,-100% (active)
17,CCCC(C)C1(CC)C(=O)NC(=O)N(C)C1=O (stereo not given),100% (inactive)
18,CNC(=O)Oc1cccc(C(F)(F)F)c1,125% (inactive)
19,O=C1C(Cl)=C(N2CCOCC2)C(=O)c2ccccc21,122% (inactive)
20,CCOC(=O)[C@@H](C)C[C@H](Cc1ccccc1)NC(=O)c1csc([C@@H](C[C@H](C(C)C)N(C)C(=O)[C@@H](NC(=O)[C@H]2CCCCN2C)C(C)(C)C)OC(C)=O)n1,27.3% (inactive)
